Rows were chosen to be rich in hits. Some 2.7% of all compounds tested hit in one or more screens of this group.
A549 tox – counter-screen for Nrf2 inhibitors: cytotoxicity in A549 cells. AID 504648. Potency, µM (series often up to 46 µM), for inactives: at the highest dose activity change, negative = cytotoxicity, most hits filed as inhibitors. A549 ARE-Fluc cells, CellTiter-Fluor viability, 18-24 h. hit rate 0.16% among 390,000; note: potency is the fitted concentration of half-maximal effect; % is set by controls: 0 for no effect and ±100 for the full control effect
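A549 ARE-Fluc cells in 5% FBS OPTI-MEM, 5000 cells/well, rested 2 h then exposed to compounds in concentration-response for 18-24 h at 37 °C. Viability by CellTiter-Fluor fluorescence (Ex 405/Em 525) after 30 min; luciferase luminescence (BugLite, 15 min, RT) read afterwards.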
LDHA inh – inhibitors of human lactate dehydrogenase A; P00338; purified LDHA, NADH/diaphorase-resazurin fluorescence; active compounds read low; activity change, % (values are at about 110 or 230 µM); hit rate 0.15% among 480,000; AID 1347041; in the data active = activity change below about -30%; inconclusive = mostly about -25% to -30%;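 note: plate controls were DMSO wells for no effect and wells without enzyme for full effect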
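Human LDH5 (2 nM) was incubated with 0.06 mM NADH and 0.2 mM pyruvate for 5 min at room temperature in Tris pH 7.4. Remaining NADH was coupled through diaphorase/resazurin, and resorufin fluorescence was read at 0 and 20 min.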
Nrf2 ARE act – Nrf2 pathway activation. AREc32 ARE-luciferase reporter (MCF7-derived line), luminescence, 24 h. Potency, µM (doses to about 46.1 µM), without a hit: at the highest dose activation, usual class: activators. hit rate 0.31% among 410,000. AID 624171; note: potency is the fitted concentration of half-maximal effect; % of control where 0% means no effect; nearly all actives have a fitted effect of over 65% in size
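For detection, Steady-Glo was added and plates sat 30 min at RT; before that, AREc32_Fluc cells grown overnight in OPTI-MEM/5% FBS had been treated with 23 nL compound for 24 hr at 37 deg C.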
12-LOX inh – ALOX12 (human) lipoxygenase inhibition; P18054; purified 12hLO, xylenol orange hydroperoxide absorbance; Potency, µM (top dose mostly 108 µM), for the others: at the highest dose activity change, negative = inhibition, hits mostly inhibitors; hit rate 1.1% among 580,000; AID 1671190; note: potency is the fitted concentration of half-maximal effect; % is set by controls: 0 for no effect and ±100 for the full control effect
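Purified human 12hLO (150 nM final) in 25 mM Hepes, 0.01% Triton X-100, pH 7.0 was preincubated 15 min at room temperature with compound. Then 40 uM arachidonic acid was added, 30 min. Hydroperoxide was read by Fe-XO absorbance ratio 573/405 nm.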
Nrf2 block – inhibitors of Nrf2 signaling. Potency, µM (titrated, usually from 46 µM), for inactives: top-dose activity change, negative = inhibition, most hits filed as inhibitors. AID 504444. A549 ARE-Fluc reporter, luciferase luminescence, 18-24 h. hit rate 2.1% among 360,000; note: potency is the fitted concentration of half-maximal effect; % is set by controls: 0 for no effect and ±100 for the full control effect; nearly all actives have a fitted effect of over 60% in size
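Quantitative HTS in A549 cells stably bearing an antioxidant response element-firefly luciferase construct. Inhibition of Nrf2-driven transcription was scored by luminescence after 18-24 h of compound exposure at 37 °C.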
IDH1 R132H inh – human IDH1 R132H inhibition; AID 602179; Potency, µM (highest dose often 76.6 µM), inactives show at the top dose activity change, negative = inhibition, most hits filed as inhibitors; IDH1-R132H enzyme, NADPH consumption, diaphorase/resazurin fluorescence; hit rate 0.093% among 390,000; O75874; note: potency is the fitted concentration of half-maximal effect; % is set by controls: 0 for no effect and ±100 for the full control effect; nearly all actives have a fitted effect of over 65% in size
Target sequence (O75874 whole entry R132H, stated change not applied): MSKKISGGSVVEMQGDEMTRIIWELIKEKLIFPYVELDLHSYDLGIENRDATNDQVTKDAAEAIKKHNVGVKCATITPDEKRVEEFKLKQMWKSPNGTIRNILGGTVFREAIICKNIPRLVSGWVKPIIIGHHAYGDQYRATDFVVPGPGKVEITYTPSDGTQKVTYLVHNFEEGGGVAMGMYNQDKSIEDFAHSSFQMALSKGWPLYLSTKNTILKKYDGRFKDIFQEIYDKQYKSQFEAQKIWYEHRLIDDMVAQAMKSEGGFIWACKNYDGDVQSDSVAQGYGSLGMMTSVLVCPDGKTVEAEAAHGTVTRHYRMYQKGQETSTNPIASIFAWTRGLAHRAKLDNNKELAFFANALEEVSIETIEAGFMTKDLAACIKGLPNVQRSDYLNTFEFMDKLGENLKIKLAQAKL
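IDH1-R132H (0.5 ug/mL) preincubated 30 min with compound, then NADPH (0.016 mM) and alpha-KG (2 mM) added; 80 min at RT, pH 7.5. Remaining NADPH coupled via diaphorase/resazurin to fluorescence (540/590 nm); concentration-response curves normalized to no-enzyme control.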
Active calls of the source: *; i = inactive; ? = inconclusive; . = no result shown; [ ] = dose if it differs, or a comment. Unless noted, calls come from the whole dose curve; as a rule, active = well fitted curve in the direction sought with a large enough effect; inconclusive = small, poorly fitted or top-dose-only effect, or another doubt; inactive = no such curve, though single readings can be large; an effect the other way counts as inactive or inconclusive.

SMILES	A549 tox	LDHA inh	Nrf2 ARE act	12-LOX inh	Nrf2 block	IDH1 R132H inh
Cc1ccccc1CN1C(=O)CS/C1=N/N=C/c1ccco1	1%	-2	?	40µM*	?	9%
CC1CN(S(=O)(=O)c2cccc(C(=O)Nc3ccccc3N3CCCCC3)c2)CC(C)O1 (stereo not given)	?	0	0%	21%	16µM*	5%
O=C(NNC(=O)C12CC3CC(CC(C3)C1)C2)c1ccccn1	?	-5	?	i	21µM*	-3%
O=S(=O)(Nc1ccc(-c2csc(-c3ccccc3)n2)cc1)c1ccc(F)cc1	-13%	9	-1%	?	-21%	3%
COc1ccc(C2=NN(C(=O)c3cccs3)C(c3ccccc3O)C2)cc1 (stereo not given)	?	-11	0%	-3%	23µM*	0%
CCOC(=O)c1c(NC(=O)C2=C(C)NC(=S)NC2c2ccc(C)cc2)sc(C)c1C (stereo not given)	-19%	-6	2%	18µM*	?	-7%
COc1cccc2c1C(=O)c1c(O)c3c(c(O)c1C2=O)C[C@@](O)(C(=O)CO)C[C@@H]3O[C@H]1C[C@H](N)[C@@H](O)[C@H](C)O1	?	3	-4%	-29%[57.4 µM]	3.3µM*	4%
Cc1cc(C)c(C)c(OCCNCc2ccccc2)c1	2%	-19	4%	-16%	-9%	2%
COc1ccc([N+](=O)[O-])cc1NC(=O)c1ccco1	1%	-6	3.2µM*	-4%	-21%	29%
COC(=O)c1ccsc1NC(=O)CS(=O)(=O)c1ccccc1	-1%	-5	-1%	-28%	-13%	7%
O=C1OCCN1CCNc1ccc(-c2nc(-c3ccccc3F)no2)cn1	.	.	.	8%	.	.
Cc1ccc(S(=O)(=O)N[C@@H](Cc2ccccc2)C(=O)CCl)cc1	-10%	-4	6%	?	18µM*	-13%
NS(=O)(=O)c1cccc(NC(=S)NC(=O)C23CC4CC(CC(C4)C2)C3)c1	1%	-6	3%	32µM*	11%	6%
COc1ccc(Cl)cc1NC(=O)CN(C)C(=O)CCC(=O)c1cc(C)sc1C	16µM*	1	10%	13%	8.2µM*	10%
CCc1nnc(NS(=O)(=O)c2ccc(NC(=S)NC(=O)/C=C/c3ccc(OC)cc3)cc2)s1	0%	-10	1%	-28%	-5%	7%
OC1(CN2CCN(c3nccs3)CC2)CNCCOC1 (stereo not given)	.	.	.	10µM*	.	.
CC(=O)c1ccc(N2CCN(C(=O)Nc3ccc(Cl)cc3)CC2)cc1	-7%	-7	4%	-4%	16µM*	-3%
Cc1cccc(C)c1NC(=S)Nc1ccc(Cl)c(Cl)c1	9%	-4	0%	?	8%	9%
CCCOC(=O)c1cc(-c2ccc(OC)cc2)nc2ccccc12	.	11	.	-16%	.	.
O=C(Cc1cccc(C(F)(F)F)c1)NCc1ccc(CN2CCCCC2)cc1	.	7	.	-1%	.	.
CSc1cccc(NC(=O)Cn2c3c(c(=O)n2-c2ccccc2)Cc2ccccc2O3)c1	.	1	.	0%	.	.
COc1ccc(C(=O)Nc2nc(-c3ccccn3)cs2)cc1S(=O)(=O)N1CCOCC1	-3%	6	0%	17%	16µM*	0%
S=c1[nH]nc(-c2ccc(Cl)cc2)n1-c1ccc(Cl)cc1	11%	-6	1%	10µM*	-9%	-4%
Cc1cc(=O)oc2cc(OCC(=O)NC(C)(C)C)ccc12	.	-2	.	?	.	.
CCOC(=O)c1nc2ccccc2nc1N1CCN(C(=O)c2cccc(Cl)c2)CC1	.	5	.	0%	.	.
SMILES	A549 tox	LDHA inh	Nrf2 ARE act	12-LOX inh	Nrf2 block	IDH1 R132H inh
O=S(=O)(c1ccc2ccccc2c1)N1CCN(C(=S)Nc2ccccc2F)CC1	-1%	-18	0%	?	15µM*	-1%
COCCn1c(-c2ccccc2)csc1=Nc1cccnc1	5%	-13	4%	?	-7%	-7%
COc1ccc(Nc2nc3ccccc3nc2-n2nc(C)cc2C)cc1Cl	.	-16	.	-4%	.	.
CN(C)c1ccc(CN2CCNc3cc(Nc4ccccc4)ncc3C2)cc1	.	.	.	0%[176 µM]	.	.
Cc1noc(C)c1S(=O)(=O)Nc1ccccc1SCc1cc(=O)n2cc(Cl)ccc2n1	.	0	.	?	.	.
Clc1ccc2c(c1)C1OCCC1C(c1ccco1)N2 (stereo not given)	-14%	0	5.6µM*	?	4%	16%
N#Cc1ccc(NC(=O)c2cc(-c3cccs3)nc3ccccc23)cc1	.	10	.	-21%	.	.
CCCc1cc(C(=O)Nc2ccc(C(=O)c3ccc(F)cc3)cc2)n(C)n1	-21%	0	-1%	.	?	8%
Cc1cc(Cl)ccc1OCCCc1n[nH]c(=S)n1C	.	6	.	22µM*	.	.
Cc1ccc(CN2CCN(C(=O)c3ccn(COc4cccc(Cl)c4)n3)CC2)cc1	.	-2	.	?	.	.
CCOC(=O)C1(CCOc2ccccc2)CCN(Cc2cccc3nonc23)CC1	-11%	-2	-1%	-7%	21µM*	10%
O=Cc1c[nH]c2cc(F)ccc12	.	3	.	9%	.	.
Cc1nc2c(nc1C)C(=O)c1ccccc1C2=O	?	5	-3%	-7%	16µM*	-6%
CCCCN1C=C(OC(=O)c2ccccc2OC)c2ccccc2S1(=O)=O	.	13	.	?	.	.
O=C(Nc1cccc(Cl)c1)c1cccc(Oc2ccc([N+](=O)[O-])cc2Cl)c1	-25%	-7	-1%	1%	21µM*	6%
COC(=O)c1cc(NC(=O)CC23CC4CC(CC(C4)C2)C3)cc(C(=O)OC)c1	.	-23	.	-5%	.	.
Clc1ccccc1-c1nc(-c2cccnc2)no1	-28%	-4	?	-12%	?	4%
CC1(c2ccc3c(c2)OCCO3)NC(=O)N(CC(=O)c2c[nH]c3ccccc23)C1=O (stereo not given)	.	6	.	8%	.	.
Cc1oc(-c2cccc3ccccc23)nc1CN1CCN(c2ncnc3ccccc23)CC1	?	-9	0%	-9%	18µM*	-12%
